Test results: the supplement of paper PMC6555819

These sequences were tested on VDR:RXRa (NR concentration 270 nM, RXRa partner concentration 90 nM) (assay: PBM binding z-score (relative to random genomic background probes); higher = stronger binding; sequences stand for … in GC…GCGATTGACAGCGTAGAATGAAGG).
Protocol: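 Protein-binding microarray (Agilent 4x180K custom design, double-stranded 60-nt probes: 5' GC cap, 34-nt variable region, 24-nt constant primer region; full probe sequence given). Purified or IVT nuclear receptor:RXRα heterodimers (3:1 NR:RXRα, mostly 270:90 nM) or homodimers were incubated for 1 h in PBS with 2% milk and no ligand, then detected with Alexa488 antibodies. Fluorescence from o1-orientation probes (~5 replicates averaged) was converted to z-scores against 500 random hg19 background probes. Variable regions are seed direct-repeat (DR0–DR5) sites, all their single-nucleotide variants and half-site ablations.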

Compared with TAGCCTAAGTCATGGGCCAGTATACCACGCGAAC, ATATGTAGGTTCCATCCGGGTCATTCAGGCTATG is higher in PBM binding z-score: -0.25 for the first, 3.22 for the second.

Going from TATACAGGGTCTAAGGCCAGAGTACGAATGTCGA to ATCCAAAGGTCGAGGTGAGTATAGAGAAAGGGAA, the PBM binding z-score rises from 0.486 to 3.05.

Compared with GATAAAGGGTCAGCTAGAGGCCAGAGTATGGAAA, ATATGTAGGTTAGGGGCATTCAGAAAGTAGGGAA is lower in PBM binding z-score: 3.73 for the first, 1.44 for the second.

Compared with CGAACTAGCTCAAAGGACAGTGAAAGGCGACGTA, TAGCCTAGCTCATTCAGGGGCCAGTATAGAAAGC is higher in PBM binding z-score: -0.564 for the first, -0.541 for the second.

Compared with ATATGAAGGTTAGGGTCATTCAGAAAGTAGGGAA, ATCGAAGGGTCGAAGGTGAGTATACCCACCCGAA is lower in PBM binding z-score: 4.6 for the first, 1.66 for the second.

Compared with ATCGAAAGGTCGAAGGTCAGTATACCCACCCGAA, ATAAGTAGGTTAGGGTCATTCAGAAAGTAGGGAA is higher in PBM binding z-score: 4.35 for the first, 4.88 for the second.

First: ATATGTAGGTTAGGGTCGTTCAGAAAGTAGGGAA
Second: GCTGCTAGGTCAGGTTGGTCGGCTAACGGGTACG
The PBM binding z-score of the first is higher: 2.57 for the first, 0.166 for the second.

Compared with CAAACTAGGTCACAGAGGACAAAGTCCGTGCGTA, TAGCCTAGGTTATGCGGGCCAGTATAGTGTCGGC is lower in PBM binding z-score: 6.52 for the first, -0.0997 for the second.

First: CGAACTAGGACAAAGGACAGTGAAAGGCGACGTA
Second: CTCGAAAGGTCGTGCTCAGGTGAGTATGCCAAAC
The PBM binding z-score of the first is lower: -0.353 for the first, 3.25 for the second.

Going from ATATGTAGGTTAGGGTAATTCAGAAAGTAGGGAA to AACGAAAGGTCGACGAGGTGAGTATACACCGTTT, the PBM binding z-score rises from 1.09 to 5.12.

Going from CGTCAAAGTTAAAGGTAACGTAACAGAAAGCAGC to CGAACTACGTCACCAGGACAGTGAAGAGGTTGGA, the PBM binding z-score falls from 0.291 to -0.211.

Going from CGAACTAGGTCAAAGGACGGTGAAAGGCGACGTA to CAAAGTAGGTCAAGAGGTCAAAGTCCGCTTCCCG, the PBM binding z-score rises from 1.12 to 6.25.

First: CTAACTAGGTCACAGAGGTCAAAGTCCGTGCGTA
Second: CCTAGTTGGTCAGGAGGTCACATACCGGATATGA
The PBM binding z-score of the first is higher: 8.06 for the first, 3.57 for the second.

Compared with CCTAGCAGGCCAGGTTCACTCAAGCATTTCGCTT, ATATGTAGGTTAGGGTTATTCAGAAAGTAGGGAA is lower in PBM binding z-score: 2.09 for the first, 1.94 for the second.

Going from CTTTGTAGGTTAAGGGGGTCATTCAGTTTGAAAG to TCGAGTCGGTTACGGGGGCATTCAGGGATGAAGA, the PBM binding z-score falls from 7.48 to 2.73.

Going from CGTCCAAGGTCAATGCTAGCTCAGTGAAAGCATT to TCGAGTAGGTTACGGGGGCATGCAGGGATGAAGA, the PBM binding z-score falls from 3.63 to 3.43.

Compared with CCCCGGAGGACAGAAGGTCAGAGCTGTCCGCTTT, CGAACTAGGTCAGAACAGTACAGTGAAGGATGAT is higher in PBM binding z-score: 0.723 for the first, 0.879 for the second.

First: AATACAGGGTCACTAGGCCAGAGTGGGTACGAAT
Second: CCTACTGGGCCAAAAAGGCCATTGATGCCGATAA
The PBM binding z-score of the first is higher: 3.97 for the first, 0.326 for the second.

Compared with ATCGAAAGGTCGAAGGAGAGTATACCCACCCGAA, ATATTTAGGTTAGGGTCATTCAGAAAGTAGGGAA is higher in PBM binding z-score: 2.23 for the first, 4.6 for the second.

Going from CCTAGTGGGCCAAAGGTCATTGATTCCAATGCTC to ATATGGAGGTTAGGGTCATTCAGAAAGTAGGGAA, the PBM binding z-score falls from 4.68 to 4.64.
